The values below come from article PMC4336329 (PLoS ONE, 2015).

Out of some 310,000 compounds screened, about 14,000 (4.5%) showed an effect of 50% or more. Effects have a minus sign here. For the sample, strong results were picked, then their nearest neighbours and some compounds at random.
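Further: peak tail current of the secondary pulse compared with the same well before compound.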

For this experiment, the target named is human ether-à-go-go-related gene (hERG) potassium channel (human, UniProt Q12809). In words: primary screen, population patch clamp on CHO cells stably expressing hERG; higher = less effect of the substance.
Sequence of human ether-à-go-go-related gene (hERG) potassium channel (Q12809 whole entry, looked up): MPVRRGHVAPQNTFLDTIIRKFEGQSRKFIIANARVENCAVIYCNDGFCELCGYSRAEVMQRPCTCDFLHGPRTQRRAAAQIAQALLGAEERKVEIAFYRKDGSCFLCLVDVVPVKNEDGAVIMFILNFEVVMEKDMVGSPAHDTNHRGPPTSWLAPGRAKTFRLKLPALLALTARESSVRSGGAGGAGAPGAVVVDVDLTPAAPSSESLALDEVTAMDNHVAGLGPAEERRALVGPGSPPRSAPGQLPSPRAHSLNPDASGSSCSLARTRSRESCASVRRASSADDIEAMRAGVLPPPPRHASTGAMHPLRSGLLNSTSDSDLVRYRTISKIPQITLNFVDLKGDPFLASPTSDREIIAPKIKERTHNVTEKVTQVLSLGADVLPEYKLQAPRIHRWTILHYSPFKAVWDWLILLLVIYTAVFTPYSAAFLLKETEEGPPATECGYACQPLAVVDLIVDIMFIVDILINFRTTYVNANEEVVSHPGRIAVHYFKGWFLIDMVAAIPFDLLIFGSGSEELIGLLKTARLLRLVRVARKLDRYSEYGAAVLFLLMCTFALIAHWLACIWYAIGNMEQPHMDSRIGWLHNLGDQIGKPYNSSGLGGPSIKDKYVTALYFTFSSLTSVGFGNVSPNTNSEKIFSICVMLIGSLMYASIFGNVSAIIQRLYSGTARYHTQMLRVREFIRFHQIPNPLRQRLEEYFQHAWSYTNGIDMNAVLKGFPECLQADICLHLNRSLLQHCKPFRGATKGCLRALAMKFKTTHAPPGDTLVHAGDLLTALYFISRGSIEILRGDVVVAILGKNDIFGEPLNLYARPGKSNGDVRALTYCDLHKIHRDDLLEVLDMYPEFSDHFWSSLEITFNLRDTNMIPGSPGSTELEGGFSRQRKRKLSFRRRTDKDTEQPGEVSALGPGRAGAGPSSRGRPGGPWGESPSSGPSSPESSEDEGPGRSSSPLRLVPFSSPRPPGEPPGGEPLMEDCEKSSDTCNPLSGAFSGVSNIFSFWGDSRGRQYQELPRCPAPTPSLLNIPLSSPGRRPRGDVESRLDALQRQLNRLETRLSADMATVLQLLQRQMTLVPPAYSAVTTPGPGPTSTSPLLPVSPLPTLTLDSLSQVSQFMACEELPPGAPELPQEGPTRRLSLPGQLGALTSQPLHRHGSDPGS
As for `COc1ccc(N2C(=O)NC(=O)/C(=C/c3cccc(OC(=O)c4cccs4)c3)C2=O)cc1Cl`, the “hERG current change (%, negative = inhibition) at 10uM” value is listed as -2.57%.
Regarding `CC(C)c1ccc(OCC(O)CN2CCN(c3ccccn3)CC2)cc1.Cl` (centres unmarked), the “hERG current change (%, negative = inhibition) at 10uM” value is on record as -63.7%.
Take `CCc1ccc(CNCc2ccc(OCC(O)CN(C)Cc3ccccc3)cc2)nc1` (centres unmarked): the “hERG current change (%, negative = inhibition) at 10uM” value was found to be -17.4%.
The result for `CSc1cccc(CN2CCCC(CNC(=O)c3ccco3)C2)c1` (centres unmarked) reads -91.9%; that for `OCC1(CCCc2ccccc2)CCN(Cc2ccc(F)cc2)CC1`, -72.9%.
For `N#C/C(=C\c1c(N2CCN(Cc3ccccc3)CC2)nc2ccccn2c1=O)S(=O)(=O)c1ccccc1`, the “hERG current change (%, negative = inhibition) at 10uM” value stood at 0.944%.
Take `CN(C)CCCN(C(=O)C1COc2ccccc2O1)c1nc2ccc(F)cc2s1.Cl` (centres unmarked): the “hERG current change (%, negative = inhibition) at 10uM” value is reported as -75.4%.
The result for `COc1ccc(OC)c(CCNC(=O)CCc2nnc3ccc(N4CCOCC4)nn23)c1` reads 16.1%.
`O=C(NCC1CCCN(C2Cc3ccccc3C2)C1)c1cccs1` (centres unmarked): the “hERG current change (%, negative = inhibition) at 10uM” value is -40.7%.
The value for `COc1ccccc1NC(=O)Nc1nn(C)c2cccc(OC)c12` was 2.03%.
As to `CCN(CC)S(=O)(=O)c1cc(C(=O)O)ccc1Cl`, the “hERG current change (%, negative = inhibition) at 10uM” value is recorded as 11%.
Consider `CCN1CCCC(OC(=O)c2cc(-c3ccccc3Cl)nc3ccccc23)C1.Cl` (centres unmarked), for which the “hERG current change (%, negative = inhibition) at 10uM” value was -65.3%.
The result for `O=C(O)c1ccccc1NC(=O)N1C[C@H]2C[C@@H](C1)c1cccc(=O)n1C2` reads 3.86%; that for `Nc1nc(NCc2ccccc2)nc(NCc2ccccc2)c1[N+](=O)[O-]`, 16.2%.
The value for `CC(C)Oc1ccccc1OCCN(C)C.O=C(O)C(=O)O` was 6.22%; that for `COc1ccc(OC)c(CCNC(=O)c2ccc3c(=O)[nH]c4c(C(=O)NC(C)C)sc(=S)n4c3c2)c1` was 21.2%; that for `CCCNS(=O)(=O)c1cccc2cccnc12` was -6.32%.
Regarding `COc1cccc(N2CCN(C(=O)CCc3nnc4ccc(N5CCOCC5)nn34)CC2)c1`, the “hERG current change (%, negative = inhibition) at 10uM” value is recorded as -7.05%.
For the compound `CCCc1ccc(-c2cc(C(=O)N/N=C/c3ccc([N+](=O)[O-])o3)c3ccccc3n2)cc1`, the “hERG current change (%, negative = inhibition) at 10uM” value is listed as -1.61%.
The value for `COc1cc(C(=S)N2CCOCC2)ccc1O` was 29.3%; that for `Cc1ccc(S(=O)(=O)n2[nH]c(=O)c(CCO)c2C)cc1` was 8.83%.
The value for `COc1ccccc1OCCNC(=O)C(=O)c1c[nH]c2ccccc12` was 5.02%.
The value for `CC(=O)N1CCc2cc(S(=O)(=O)CCC(=O)NCc3ccc(F)cc3)ccc21` was -13.8%; that for `Cc1ccc(-c2nnc(N3CCN(C(=O)CN4CCOCC4)CC3)c3ccccc23)cc1` was -31.5%.
As for `COc1ccc(N2CCN(C(=O)CCc3ccc(S(=O)(=O)NCC(C)C)cc3)CC2)cc1`, the “hERG current change (%, negative = inhibition) at 10uM” value is -57.1%.
For `CCOC(=O)N1CCN(c2cc(C)c([N+](=O)[O-])cc2F)CC1`, the “hERG current change (%, negative = inhibition) at 10uM” value is recorded as -8.16%.
The value for `COc1cc(CN2CCC(C(=O)NCCC(C)C)CC2)ccc1OCc1ccccc1.O=C(O)C(=O)O` was -67.8%.
The result for `O=C(c1c[nH]c2ccccc12)C(O)C(c1ccccc1)N1CCOCC1` (centres unmarked) reads -0.703%; that for `COC(=O)CS(=O)(=O)c1ccsc1C(=O)Nc1ccc(F)cc1`, 3.5%.
Regarding `Nc1nccnc1C(=O)OCC(=O)N1CCN(S(=O)(=O)c2ccc(Cl)cc2)CC1`, the “hERG current change (%, negative = inhibition) at 10uM” value is -15.4%.
For `COc1ccc(C(c2nnnn2Cc2ccc(F)cc2)N2CCN(c3ccccc3)CC2)cc1` (centres unmarked), the “hERG current change (%, negative = inhibition) at 10uM” value is listed as -4.37%.
The value for `COc1cc(N=CC2=C(O)c3ccccc3C2=O)cc(OC)c1` was 8.36%; that for `S=C(Nc1ccc(Cl)cc1)N(CCCN1CCOCC1)Cc1cccs1` was -32.4%.
Regarding `O=C1OC(Nc2ccccn2)c2ccccc21` (centres unmarked), the “hERG current change (%, negative = inhibition) at 10uM” value is listed as -5.61%.
As to `C/C(=N\NC(=O)c1ccncc1)c1c(O)[nH]c(=O)[nH]c1=O`, the “hERG current change (%, negative = inhibition) at 10uM” value was -1.22%.
Consider `O=C(CCc1ccc(S(=O)(=O)NCc2ccccc2)cc1)N1CCN(Cc2ccc3c(c2)OCO3)CC1`, for which the “hERG current change (%, negative = inhibition) at 10uM” value is listed as -41.2%.
The result for `NC(=O)CSc1nc2c(sc3ccccc32)c(=O)n1CCCC(=O)NCC1CCCO1` (centres unmarked) reads -16.8%; that for `Cc1ccc(NC(=O)C(=S)NCc2ccco2)cc1`, 7.1%.
For the compound `C=CCn1c(SCn2nnc3ccccc3c2=O)nc2scc(-c3cccs3)c2c1=O`, the “hERG current change (%, negative = inhibition) at 10uM” value is recorded as -5.21%.
Take `CC1CN(CC(O)COc2ccc(C(C)C)cc2)CC(C)O1.Cl` (centres unmarked): the “hERG current change (%, negative = inhibition) at 10uM” value is on record as -14.3%.
Take `COc1ccc(C)cc1NC(=O)C(=O)N/N=C(\C)CC(=O)Nc1cccnc1`: the “hERG current change (%, negative = inhibition) at 10uM” value is 2.77%.
The result for `CCn1c(CNC(=O)c2ccccc2F)nnc1SCC(=O)NC1CCCCC1C` (centres unmarked) reads 31.8%.
The value for `CCC(=O)Nc1cc(-c2nnc(OC)c3ccccc23)ccc1N1CCOCC1` was -5.46%; that for `COc1ccc(N2C(=O)C(CN3CCCCC3)C2c2ccccc2)cc1` (centres unmarked) was -12%.
The result for `C=CCc1ccc(OCC(O)CN2CCCCC2C)c(OC)c1.Cl` (centres unmarked) reads -55.1%.
Regarding `CCCS(=O)(=O)c1c(S(=O)(=O)CCC)c2cc(-c3ccncc3)ccn2c1C(=O)OC`, the “hERG current change (%, negative = inhibition) at 10uM” value is given as -50.2%.
The result for `CCOc1ccc(NC(=O)C2CCCN2S(=O)(=O)c2ccc3c(c2)C(C)(C)C(=O)N3C)cc1` (centres unmarked) reads -6.75%.
In the case of `C=CCOc1ccccc1CN1CCC(n2nccc2NC(=O)c2ccccc2)CC1`, the “hERG current change (%, negative = inhibition) at 10uM” value is given as -64.4%.
The result for `CC(=O)C(Sc1nn(C)c(=S)s1)C(=O)Nc1ccccc1` (centres unmarked) reads 3.73%.
The value for `O=C(CSc1nc(NS(=O)(=O)c2ccccc2)cc(=O)[nH]1)Nc1ccc(F)cc1` was 10.7%.
The result for `c1ccc2c(c1)NC(c1ccncc1)n1c-2nc2ccccc21` (centres unmarked) reads -66.2%.
As for `CCCNC(=O)c1c(N)n(-c2cccc(OC)c2)c2nc3ccccc3nc12`, the “hERG current change (%, negative = inhibition) at 10uM” value is given as -5.21%.
With `COc1ccc(-n2c(C)c(C)c3c(NCCCO)ncnc32)cc1`, the “hERG current change (%, negative = inhibition) at 10uM” value was found to be -14.3%.
Consider `COc1ccc2ccccc2c1/C=N/N1C(=O)CSC1=S`, for which the “hERG current change (%, negative = inhibition) at 10uM” value was found to be 16.7%.
In the case of `O=C(CSc1nccn(-c2ccc(Br)cc2)c1=O)NC1CCCC1`, the “hERG current change (%, negative = inhibition) at 10uM” value was found to be 13.7%.
On to `COc1ccc(N2CCN(CC(O)COc3ccc(F)cc3)CC2)cc1.Cl` (centres unmarked), for which the “hERG current change (%, negative = inhibition) at 10uM” value is recorded as -69.9%.
As for `Cl.OC(COc1ccc2c(c1)OCO2)CN1CCN(c2ccccc2)CC1` (centres unmarked), the “hERG current change (%, negative = inhibition) at 10uM” value is -2.44%.
For `O=C(COc1ccc2ccccc2c1)N1CCN(C(=O)c2cccnc2)CC1`, the “hERG current change (%, negative = inhibition) at 10uM” value is listed as -25%.
On to `Cc1ccc(O)c(C(=O)c2cnc3onc(-c4ccc(F)cc4)c3c2)c1`, for which the “hERG current change (%, negative = inhibition) at 10uM” value was 4.58%.
The value for `COc1ccc(N2CCN(C(=O)CCc3nnc4ccc(N5CCCC5)nn34)CC2)cc1` was -7.68%.
With `c1ccc(-n2cc(CNCCc3cscn3)c(-c3ccc4c(c3)OCO4)n2)cc1`, the “hERG current change (%, negative = inhibition) at 10uM” value is on record as -65.4%.
Take `CC(C)CCN1CCN(Cc2ccc(C(F)(F)F)cc2)CC1CCO` (centres unmarked): the “hERG current change (%, negative = inhibition) at 10uM” value is -58.1%.
The value for `Cc1cccc(OCC(=O)Nc2ccc3oc(=O)ccc3c2)c1` was 8.55%; that for `COc1cc(OC)cc(-c2c(-c3cccs3)c3cc(-c4ccc(OC)c(F)c4)ccc3n2C)c1` was 12.3%; that for `COC(=O)C1=C(C(=O)OC)[C@@H]2N(C)c3ccc(OC)cc3[C@@]23C[C@@H](C(=O)OC)N(C(=O)NCCBr)C3=N1` was -32.9%.
As to `COc1cccc(CNC(=O)CCC2CCCN(c3cc(C)nc(N4CCCC4)n3)C2)c1` (centres unmarked), the “hERG current change (%, negative = inhibition) at 10uM” value is reported as -75%.
The result for `CCc1ccc2[nH]c(=O)c(CN(Cc3ccccc3)C(=O)Nc3ccccc3OC)cc2c1` reads 4.2%; that for `COC(=O)c1[nH]c2ccc(C)cc2c1NC(=O)NC1CCCCC1`, 8.55%.
For the compound `COc1ccc(C(=O)Nc2ccc(Cl)c(Cl)c2)c(OC)n1`, the “hERG current change (%, negative = inhibition) at 10uM” value is recorded as 14.1%.
The value for `Cc1ccc(S(=O)(=O)N2CCCCC2)cc1NC(=O)Cn1ccsc1=N.Cl` was -33.7%; that for `O=C(COC(=O)C12CC3CC(CC(Cl)(C3)C1)C2)Nc1ccc2[nH]c(=O)[nH]c2c1` was 11.5%.
The value for `Cc1ccc(OCCNC(=O)c2cccc(S(=O)(=O)N3CCN(C)CC3)c2)cc1` was -16.6%; that for `Cc1ccc(N2C(=O)C3CC(c4ccccc4)=C4C5C=CC(C6C(=O)N(c7ccc(C)cc7C)C(=O)C56)C4C3C2=O)c(C)c1` (centres unmarked) was 7.82%.
For `CSCCC(NC(=O)c1ccc([N+](=O)[O-])cc1Cl)C(=O)OCC(=O)N(C)C` (centres unmarked), the “hERG current change (%, negative = inhibition) at 10uM” value is -2.34%.
The result for `CCCCNC(=O)c1nc2ncc(Br)cn2n1` reads -21%; that for `Cc1nn(-c2ccccc2)c2c1C1(C(=O)Nc3ccccc31)N1C(=N2)Sc2ccccc21` (centres unmarked), 0.952%.
The result for `Cc1ccc(-n2ncc3c2CC(C)(C)CC3NC(=O)c2ccccn2)cc1` (centres unmarked) reads -73.7%; that for `CCN(CC)CCNC(=O)c1cc2cc(Br)ccc2s1`, -61.1%; that for `O=C(CSCC(=O)N1CCOCC1)Nc1ccccc1`, -0.115%.
With `COc1ccc(C(=O)C2CCCN(Cc3cccc(C)n3)C2)c(OC)c1` (centres unmarked), the “hERG current change (%, negative = inhibition) at 10uM” value was -76.2%.
On to `Cc1cc(C)c(S(=O)(=O)Nc2cccc(C(=O)O)c2)cc1S(=O)(=O)Nc1cccc(C(=O)O)c1`, for which the “hERG current change (%, negative = inhibition) at 10uM” value was determined as 18.2%.
As to `CCn1cc(/C=C(\NC(=O)c2ccccc2OC)C(=O)NCCCN2CCOCC2)c2ccccc21`, the “hERG current change (%, negative = inhibition) at 10uM” value is on record as -7.61%.
The result for `Cc1cccc(-n2cnc3cc([N+](=O)[O-])ccc32)c1` reads -51.9%.
The value for `COC(=O)c1c(C)c2c(C)cc3ccccn3c-2c1C(=O)OC` was -4.02%; that for `CSc1nccc(N/N=C/c2ccccc2)n1` was 23.9%.
The result for `COc1cccc(NCc2ccc([N+](=O)[O-])s2)c1` reads -51%.
